From PubChem BioAssay (EPA / NIEHS)
“And” between values parts separate entries of the source, which are not always exact repeats. Identical values can stand only once. Where a structure was tested more than once in an assay, its records may differ in their call. The source made the active and inactive calls. How the source made its calls: active means hit-call score of the fitted dose curve at least 0.9, where 1 is the maximum; inactive means score below 0.9.

Key:
[1] = read-out: Tissue plasminogen activator (tPA), PLAT (gene 5327); test: BSK_BE3C_tPA: BioMAP Diversity Plus: BE3C Assay for Tissue plasminogen activator (tPA) Biomarker Activity (AID 2283041); conditions: primary human bronchial epithelial cells; actives raise or lower the signal;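 on outcome: tPA level quantified by ELISA one day after compound addition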
How it was run: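 Human primary bronchial epithelial cells were dosed with chemical and tPA biomarker levels measured by ELISA 24 hours later. Activity was fitted bidirectionally against DMSO as negative control and baseline.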

[2] = read-out: Interleukin-8 (IL8), CXCL8 (gene 3576); test: BSK_CASM3C_IL8: BioMAP Diversity Plus: CASM3C Assay for Interleukin-8 (IL8) Biomarker Activity (AID 2283042); conditions: primary human coronary artery smooth muscle cells; actives raise or lower the signal;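 further: IL-8 protein level quantified by ELISA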
[3] = read-out: Human Leukocyte Antigen - DR isotype (HLADR), HLA-DRA (gene 3122); test: BSK_CASM3C_HLADR: BioMAP Diversity Plus: CASM3C Assay for Human Leukocyte Antigen - DR isotype (HLADR) Biomarker Activity (AID 2283043); conditions: primary human coronary artery smooth muscle cells; actives raise or lower the signal;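 further: cell-surface HLA-DR protein level quantified by ELISA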
[4] = read-out: Macrophage colony-stimulating factor (MCSF), CSF1 (gene 1435); test: BSK_CASM3C_MCSF: BioMAP Diversity Plus: CASM3C Assay for Macrophage colony-stimulating factor (MCSF) Biomarker Activity (AID 2283044); conditions: primary human coronary artery smooth muscle cells; actives raise or lower the signal;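 further: M-CSF protein amount quantified by ELISA after 24 h exposure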
[5] = read-out: Low-density lipoprotein receptor (LDLR), LDLR (gene 3949); test: BSK_CASM3C_LDLR: BioMAP Diversity Plus: CASM3C Assay for Low-density lipoprotein receptor (LDLR) Biomarker Activity (AID 2283045); conditions: primary human coronary artery smooth muscle cells; actives raise or lower the signal;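 further: LDLR protein level on the cell surface quantified by ELISA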
[6] = read-out: Monocyte Chemoattractant Protein-1 (MCP1), CCL2 (gene 6347); test: BSK_CASM3C_MCP1: BioMAP Diversity Plus: CASM3C Assay for Monocyte Chemoattractant Protein-1 (MCP1) Biomarker Activity (AID 2283046); conditions: primary human coronary artery smooth muscle cells; actives raise or lower the signal;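 further: MCP-1 level quantified by ELISA 24 h after dosing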
[7] = BSK_CASM3C_Proliferation: Cell Proliferation Assessment in the BioMAP Diversity Plus: CASM3C Assay (AID 2283047); conditions: primary human coronary artery smooth muscle cells;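 further: sulforhodamine B total protein stain as relative cell number at 560 nm; sub-confluent cells exposed 48 h before staining; fitted both ways against DMSO so gain or loss of cell number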
[8] = read-out: Monokine induced gamma interferon (MIG), CXCL9 (gene 4283); test: BSK_CASM3C_MIG: BioMAP Diversity Plus: CASM3C Assay for Monokine induced gamma interferon (MIG) Biomarker Activity (AID 2283048); conditions: primary human coronary artery smooth muscle cells; actives raise or lower the signal;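 further: MIG protein level measured by ELISA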
[9] = read-out: serum amyloid A (SAA), SAA1 (gene 6288); test: BSK_CASM3C_SAA: BioMAP Diversity Plus: CASM3C Assay for serum amyloid A (SAA) Biomarker Activity (AID 2283049); conditions: primary human coronary artery smooth muscle cells; actives raise or lower the signal;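 further: SAA protein level quantified by ELISA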
[10] = BSK_CASM3C_SRB: Viability Assessment in the BioMAP Diversity Plus: CASM3C Assay (AID 2283050); conditions: primary human coronary artery smooth muscle cells;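 further: total protein by SRB staining as cytotoxicity measure in parallel cultures; cells exposed to compound for 24 h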

| Structure (SMILES) | outcome [1] | outcome [2] | outcome [3] | outcome [4] | outcome [5] | AC50 [6] | AC50 [7] | outcome [8] | outcome [9] | outcome [10] | AC50 [1] | AC50 [3] | AC50 [4] | AC50 [8] | AC50 [9] | AC50 [10] | outcome [6] | outcome [7] | AC50 [2] | AC50 [5] |
| --- | --- | --- | --- | --- | --- | --- | --- | --- | --- | --- | --- | --- | --- | --- | --- | --- | --- | --- | --- | --- |
| [2H]C1([2H])[n+]2ccccc2-c2cccc[n+]2C1([2H])[2H] | inactive | inactive | inactive | inactive | inactive | 0.156 µM (active) | 10.6 µM (active) | inactive | inactive | inactive |  |  |  |  |  |  |  |  |  |  |
| CCC(C)(NC(=O)c1cc(Cl)c(C)c(Cl)c1)C(=O)CCl (configuration not stated) |  | inactive |  |  | inactive | 22.9 µM (active) | 18.5 µM (active) |  |  |  | 11 µM (active) | 17.7 µM (active) | 25.2 µM (active) | 17.5 µM (active) | 14.4 µM (active) | 23.4 µM (active) |  |  |  |  |
| CNC(=O)/C=C(\C)OP(=O)(OC)OC | inactive | inactive | inactive | inactive | inactive |  |  | inactive | inactive | inactive |  |  |  |  |  |  | inactive | inactive |  |  |
| O=S1OCC2C(CO1)C1(Cl)C(Cl)=C(Cl)C2(Cl)C1(Cl)Cl (configuration not stated) |  |  |  |  | inactive | 31.7 µM (active) | 32.7 µM (active) |  |  |  | 21.5 µM (active) | 32.5 µM (active) | 31.5 µM (active) | 32.1 µM (active) | 32.7 µM (active) | 32.4 µM (active) |  |  | 29.6 µM (active) |  |
| Oc1cc(Cl)ccc1Oc1ccc(Cl)cc1Cl |  |  |  |  |  | 33.6 µM (active) and 37.7 µM (active) and 31.4 µM (active) | 17.6 µM (active) [middle of 4 runs] |  |  |  | 20.4 µM (active) [middle of 4 runs] | 29.4 µM (active) [middle of 4 runs] | 34 µM (active) [middle of 4 runs] | 37.8 µM (active) [middle of 4 runs] | 32 µM (active) [middle of 4 runs] | 33.1 µM (active) [middle of 4 runs] |  |  | 37.7 µM (active) [middle of 4 runs] | 30 µM (active) [middle of 4 runs] |
| CCC(C)Nc1c([N+](=O)[O-])cc(C(C)(C)C)cc1[N+](=O)[O-] (configuration not stated) | inactive | inactive | inactive | inactive | inactive |  |  | inactive | inactive | inactive |  |  |  |  |  |  | inactive | inactive |  |  |
| Oc1ccc(Cl)cc1Cc1ccccc1 |  | inactive |  |  | inactive | 37.5 µM (active) [middle of 4 runs] | 32.2 µM (active) [middle of 7 runs] | inactive |  |  | 29.7 µM (active) [middle of 7 runs] | 31.1 µM (active) [middle of 7 runs] | 29.6 µM (active) [middle of 7 runs] | 32.7 µM (active) [middle of 6 runs] | 31.1 µM (active) [middle of 6 runs] | 32.4 µM (active) [middle of 7 runs] |  |  | 31.5 µM (active) [middle of 5 runs] | 29.1 µM (active) [middle of 5 runs] |
| C[C@H]1[C@H](c2ccc(Cl)cc2)SC(=O)N1C(=O)NC1CCCCC1 | inactive | inactive | inactive | inactive | inactive |  | 20 µM (active) | inactive | inactive | inactive |  |  |  |  |  |  | inactive |  |  |  |
| ClC1C(Cl)C(Cl)C(Cl)C(Cl)C1Cl (configuration not stated) | inactive | inactive | inactive | inactive | inactive |  | 20 µM (active) and 29.6 µM (active) | inactive | inactive | inactive |  |  | 32.4 µM (active) |  | 34.8 µM (active) | 35.2 µM (active) | inactive | inactive |  | 27.8 µM (active) |
| O=[N+]([O-])/N=C1\NCCN1Cc1ccc(Cl)nc1 | inactive | inactive | inactive | inactive | inactive |  |  | inactive | inactive | inactive |  |  |  |  |  |  | inactive | inactive |  |  |
| COP(=S)(OC)Oc1ccc(SC)c(C)c1 | inactive | inactive | inactive | inactive | inactive |  |  | inactive | inactive | inactive |  |  |  |  |  |  | inactive | inactive |  |  |
| O=C1c2ccccc2C(=O)N1SC(Cl)(Cl)Cl | inactive |  |  |  | inactive | 30 µM (active) | 18.8 µM (active) |  | inactive |  |  | 28.7 µM (active) | 16 µM (active) | 30.4 µM (active) |  | 29 µM (active) |  |  | 38.6 µM (active) |  |
| O=C(Nc1ccccc1)Nc1cnns1 | inactive | inactive | inactive | inactive | inactive |  |  | inactive | inactive | inactive |  |  |  |  |  |  | inactive | inactive |  |  |
| O=C(O)CCCOc1ccc(Cl)cc1Cl | inactive | inactive | inactive | inactive | inactive |  |  | inactive | inactive | inactive |  |  |  |  |  |  | inactive | inactive |  |  |
| COc1cc(OC)nc(NC(=O)NS(=O)(=O)c2cc(NC=O)ccc2C(=O)N(C)C)n1 | inactive | inactive | inactive | inactive | inactive |  |  | inactive | inactive | inactive |  |  |  |  |  |  | inactive | inactive |  |  |
| CNC(=O)Oc1ccccc1OC(C)C | inactive | inactive | inactive | inactive | inactive |  |  | inactive | inactive | inactive |  |  |  |  |  |  | inactive | inactive |  |  |
| CNC(=O)Oc1cccc(N=CN(C)C)c1 | inactive | inactive | inactive | inactive | inactive |  |  | inactive | inactive | inactive |  |  |  |  |  |  | inactive | inactive |  |  |
| CCCN(CCOc1c(Cl)cc(Cl)cc1Cl)C(=O)n1ccnc1 | inactive | inactive | inactive | inactive | inactive |  | 26.8 µM (active) | inactive | inactive | inactive |  |  |  |  |  |  | inactive |  |  |  |
| COc1nn(CSP(=S)(OC)OC)c(=O)s1 | inactive | inactive | inactive | inactive | inactive |  |  | inactive | inactive | inactive |  |  |  |  |  |  | inactive | inactive |  |  |
| COP(=S)(OC)Oc1ccc([N+](=O)[O-])cc1 | inactive | inactive | inactive | inactive | inactive | 0.877 µM (active) |  | inactive | inactive | inactive |  |  |  |  |  |  |  | inactive |  |  |
| CC(C)(C)C(O)C(Oc1ccc(Cl)cc1)n1cncn1 (configuration not stated) | inactive | inactive | inactive | inactive | inactive |  |  | inactive | inactive | inactive |  |  |  |  |  |  | inactive | inactive |  |  |
| COP(=O)(OC)OC=C(Cl)Cl | inactive | inactive | inactive | inactive | inactive |  | 8.32 µM (active) | inactive | inactive | inactive |  |  |  |  |  |  | inactive |  |  |  |
| CC(C)(C)C(O)/C(=C\c1ccc(Cl)cc1Cl)n1cncn1 (configuration not stated) |  | inactive | inactive | inactive | inactive |  | 20 µM (active) | inactive | inactive | inactive | 8.37 µM (active) |  |  |  |  |  | inactive |  |  |  |
| O=C(O)C(F)(F)C(F)(F)C(F)(F)C(F)(F)C(F)(F)C(F)(F)C(F)(F)F | inactive | inactive | inactive | inactive | inactive |  | 16.6 µM (active) | inactive | inactive | inactive |  |  |  | 36.6 µM (active) |  |  | inactive | inactive |  |  |
| O=S(=O)(O)C(F)(F)C(F)(F)C(F)(F)C(F)(F)C(F)(F)C(F)(F)C(F)(F)C(F)(F)F | inactive | inactive | inactive | inactive | inactive |  |  | inactive | inactive | inactive | 15.3 µM (active) and 16 µM (active) and 25.9 µM (active) |  |  | 47.3 µM (active) and 52.5 µM (active) |  |  | inactive | inactive |  |  |
| CCCN(CCC)c1c([N+](=O)[O-])cc(C(F)(F)F)cc1[N+](=O)[O-] | inactive | inactive | inactive | inactive | inactive |  |  | inactive | inactive | inactive |  |  |  |  |  |  | inactive | inactive |  |  |
